Compounds with a hit are over-represented: about 3.3% of the library has one in this group of screens.
S16 F2sN tox – Cell viability qHTS assay in S16 Pmp22-F2sN cells. Potency, µM (doses to about 57.5 µM), most hits filed as cytotoxic. S16 Pmp22-F2sN Schwann cells viability, CellTiter-Glo, 24 h. actives 0.48% (n = 43,000). AID 1508642, 2021; note: nearly all actives have a fitted effect of over 65% in size
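Rat S16 Schwann reporter line, 24 h treatment with library compounds delivered at 23 nL per well. Cell viability by CellTiter-Glo luminescence.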
FH mod – Identification of activators of human fumarate hydratase by quantitative high-throughput screening. FH coupled MDH/diaphorase resazurin fluorescence, 15 min. actives 0.22% (n = 54,000). Fumarate hydratase, mitochondrial (Homo sapiens), P07954. Potency, µM (top dose mostly 79.9 µM), most hits filed as inhibitors; note: the screen sought activators but most active calls are inhibition curves; nearly all actives have a fitted effect of over 45% in size
Target sequence (P07954 whole entry, looked up): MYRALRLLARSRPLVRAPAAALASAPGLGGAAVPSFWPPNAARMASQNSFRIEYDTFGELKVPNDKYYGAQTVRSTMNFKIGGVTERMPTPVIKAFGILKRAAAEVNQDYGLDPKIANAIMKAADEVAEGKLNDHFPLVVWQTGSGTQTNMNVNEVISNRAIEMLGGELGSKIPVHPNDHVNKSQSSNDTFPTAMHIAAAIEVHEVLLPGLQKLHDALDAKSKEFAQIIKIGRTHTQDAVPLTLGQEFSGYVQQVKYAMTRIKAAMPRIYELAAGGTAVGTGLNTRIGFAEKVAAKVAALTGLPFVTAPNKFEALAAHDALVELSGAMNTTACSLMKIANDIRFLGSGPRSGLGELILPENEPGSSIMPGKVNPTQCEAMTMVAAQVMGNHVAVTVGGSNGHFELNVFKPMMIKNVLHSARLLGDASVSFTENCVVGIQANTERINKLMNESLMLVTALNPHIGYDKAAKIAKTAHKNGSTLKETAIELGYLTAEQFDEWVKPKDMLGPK
HTT-AS promoter – Primary qHTS for Identification of Small Molecule Activators of Huntingtin-Antisense Promoter Activity | HEK293 HTT-AS promoter firefly luciferase reporter, 24 h; response scale: percent change from vehicle, -100% = no light | Potency, µM (highest dose often 57.5 µM), most hits filed as activators | actives 0.24% (n = 48,000); note: nearly all actives have a fitted effect of over 55% in size
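Luminescence was read after Dual-Glo reagent and a 10 min room-temperature incubation. Values were normalized to vehicle (0% activity) and zero RLU (-100% activity). Reporter HEK293 cells had been exposed to compounds (up to 57.5 uM final) for 24 h.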
PMP22 txn prim – Cell-based coincidence reporter assay to measure PMP22 gene transcription in S16 Pmp22-F2sN cells - Primary screen | Potency, µM (titrated, usually from 57.5 µM), hits mostly inhibitors | S16 Pmp22-F2sN Schwann cells (luciferase reporters placed in the Pmp22 gene), FLuc/NLuc coincidence luminescence, 24 h | actives 2% (n = 43,000); active = clear falling dose curves in both reporters; inconclusive = both reporters move, but less clearly or upward; inactive = either reporter flat; the % is the NLuc reporter signal
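S16(c9) Schwann cells with FLuc/NLuc coincidence reporter in the Pmp22 3' UTR; compounds pin-transferred, 24 h at 37C. Dual-luciferase read: FLuc first, then NLuc after Stop&Glo, each 10 min at room temperature.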
HTT prom inh – Primary qHTS for Identification of Small Molecule Inhibitors of Huntingtin Promoter Activity. HEK293 HTT promoter firefly luciferase reporter, 24 h. Potency, µM (series often up to 57.5 µM), most hits filed as inhibitors. actives 0.93% (n = 48,000); note: nearly all actives have a fitted effect of over 50% in size
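Firefly luciferase readout (Dual-Glo, 10 min RT) after 24 h, 37 °C compound exposure (final up to 57.5 uM) of HEK293 reporter cells cultured 24 h beforehand; PTC124 at 50 uM final as control inhibitor; activity scaled vehicle 0%, zero RLU -100%.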
mTORC1 inh – Acumen qHTS Assay for Inhibitors of the mTORC1 Signaling Pathway in MEF (Tsc2-/-, p53-/-) Cells: Sytravon; Potency, µM (titrated, usually from 38.3 µM), hits mostly inhibitors; Tsc2-/- p53-/- MEF, phospho-rpS6 immunofluorescence/PI, 24 h; AID 493208, 2011; actives 0.78% (n = 44,000); note: nearly all actives have a fitted effect of over 50% in size
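Tsc2-/-, p53-/- mouse embryonic fibroblasts (empty-vector line) exposed to compound 24 hrs at 37 C, fixed, immunostained for phospho-rpS6 and counterstained with propidium iodide. Acumen laser scanning gives % positive cells from Alexa 488/PI ratio, thresholded using 7.5 nM rapamycin; PI count gives viability.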
NLuc sat counter – Biochemical NLuc saturation counterscreen for small molecule modulators of PMP22 gene expression - Nano-Glo assay; shares compounds with PMP22 txn prim; Secreted NLuc enzyme (filtered S16 cell medium), Nano-Glo luminescence; Potency, µM (highest dose often 57.5 µM), usual class: inhibitors; actives 4% (n = 690); AID 1508638, 2021
NLuc Km ctr – Biochemical coelenterazine-based NLuc counterscreen for small molecule modulators of PMP22 gene expression - Km assay; shares compounds with PMP22 txn prim; actives 5% (n = 690); secreted NLuc enzyme, coelenterazine luminescence, Km conditions; Potency, µM (series often up to 57.5 µM), most hits filed as inhibitors
FLuc ctr PMP22 – Biochemical FLuc counterscreen for small molecule modulators of PMP22 gene expression; shares compounds with PMP22 txn prim; purified P. pyralis FLuc, luminescence, 10 min; Potency, µM (highest dose often 57.5 µM), actives largely listed as inhibitors; 690 tested, under 10 active
S16 F2sN tox cnf – Cell viability qHTS assay in S16 Pmp22-F2sN cells - Confirmatory screen; S16 Schwann cells viability, CellTiter-Glo ATP luminescence, 24 h; shares compounds with PMP22 txn prim; Potency, µM (highest dose often 57.5 µM), most hits filed as cytotoxic; AID 1508641, 2021; actives 7% (n = 690)
PMP22 txn cnf – Cell-based coincidence reporter assay to measure PMP22 gene transcription in S16 Pmp22-F2sN cells - Confirmatory screen; shares compounds with PMP22 txn prim; S16 Schwann cells Pmp22-F2sN, dual luciferase, 24 h; Potency, µM (highest dose often 57.5 µM), most hits filed as inhibitors; actives 22% (n = 690); AID 1508646, 2021; active = clear falling dose curves in both reporters; inconclusive = both reporters move, but less clearly or upward; inactive = either reporter flat; the % is the FLuc reporter signal
PMP22 prot conf – Cell-based HiBiT reporter assay to measure PMP22 protein expression in S16 Pmp22-HiBiT cells - Confirmatory screen | S16 Schwann cells Pmp22-HiBiT, luminescence, 48 h | Potency, µM (doses to about 27.9 µM), hits mostly inhibitors | shares compounds with PMP22 txn prim | 95 tested, under 10 active | AID 1508647, 2021
A number is an active result; i = inactive; ? = inconclusive; nt = no result given. Unless noted, calls come from the whole dose curve; as a rule, active = well fitted curve in the direction sought with a large enough effect; inconclusive = small, poorly fitted or top-dose-only effect, or another doubt; inactive = no such curve, though single readings can be large; an effect the other way counts as inactive or inconclusive.

SMILES	S16 F2sN tox	FH mod	HTT-AS promoter	PMP22 txn prim	HTT prom inh	mTORC1 inh	NLuc sat counter	NLuc Km ctr	FLuc ctr PMP22	S16 F2sN tox cnf	PMP22 txn cnf	others
CCOc1ccc(/C=C2\SC(=O)N(CCN)C2=O)cc1	nt	i	nt	nt	nt	nt	nt	nt	nt	nt	nt
O=[N+]([O-])c1ccc(-[n+]2nc(-c3ccccc3)nn2-c2ccc(I)cc2)cc1	nt	i	nt	nt	nt	nt	nt	nt	nt	nt	nt
CCN(C(=O)CN(C)S(=O)(=O)c1ccc2c(c1)n(C)c(=O)c(=O)n2C)c1cccc(C)c1	i	?	i	6.48µM	i	i	i	i	i	i	i
CCOc1ccc(C(=O)Nc2ccc(S(=O)(=O)N(Cc3ccccc3)c3ccccc3)cc2)cc1	?	i	i	i	1.78µM	i	nt	nt	nt	nt	nt
CCc1ccc(OCC(=O)Nc2ccc(Cl)c(-c3nc4cc(C)cc(C)c4o3)c2)cc1	nt	nt	nt	nt	nt	i	nt	nt	nt	nt	nt
CCOC(=O)CCNc1cc(N2CCc3ccccc3CC2)nc(-c2cccnc2)n1	nt	i	nt	nt	nt	nt	nt	nt	nt	nt	nt
Fc1ccc(CN2CCc3nc(N4CCN(c5ccccc5F)CC4)ncc3C2)c(F)c1	i	i	i	i	i	i	nt	nt	nt	nt	nt
Cc1cc(Nc2ccc(F)cc2)nc(-n2nc(C)cc2C)n1	?	i	i	?	?	i	?	i	i	?	16.5µM
O=C(Nc1cccc(C(F)(F)F)c1)c1cc(-c2ccc(Cl)cc2)on1	i	i	i	i	i	i	nt	nt	nt	nt	nt
COc1ccc2c(c1)CC(C(=O)Nc1ccc(OC)cc1OC)CO2 (centres undefined)	i	i	i	i	i	i	nt	nt	nt	nt	nt
